Values joined by “and” are separate entries in the source; they are usually repeats but may differ in a detail not shown here. Equal entries are not always repeated. About 83,000 compounds went through this panel and 20% of them were active in at least one assay; those are over-represented in the sample as a whole.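 For each line, cells grew in 96-well plates with the test compound present at a single concentration for 48 hours.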 Active and inactive are the calls of the source. The calls were made as follows: active = growth percent below 10; inactive = the rest.

Experiment in all cases: NCI-60 one-dose screen, 48 h (100 = growth as untreated, 0 = no growth, -100 = all killed)
The subject of assay [1] is NCI-H226 lung. Conditions: 10 µM unless noted.
The test system of assay [2] is NCI-H322M lung. The conditions noted are these: 10 µM unless noted.
Assay [3] concerns HOP-62 NSCLC. The conditions noted are these: 10 µM unless noted.
The subject of assay [4] is NCI-H460 lung.
Assay [5] concerns HOP-92 NSCLC. The conditions noted are these: 10 µM unless noted.
In assay [6] the test system is NCI-H522 lung. The conditions noted are these: 10 µM unless noted.
Assay [7] concerns A549/ATCC NSCLC.
The test system of assay [8] is 786-0 renal.
Assay [9] concerns COLO 205 colon.
The test system of assay [10] is DU-145 prostate.
The subject of assay [11] is K-562 leukemia. The conditions noted are these: 10 µM unless noted.
Assay [12] concerns MALME-3M melanoma.
Assay [13] relates to MDA-MB-231 breast.
Assay [14] deals with RXF 393 renal.
Assay [15] relates to SF-268 CNS.
The subject of assay [16] is SF-295 CNS.
Assay [17] concerns SF-539 CNS.
In assay [18] the test system is UACC-257 melanoma.
The subject of assay [19] is M14 melanoma.

On to `CCN(CC)CCO/N=C1\CC(c2ccc(OC)c(OC)c2)Oc2ccccc21` (stereo not drawn), for which the growth was 84.7% (inactive) in [1]; 94.8% (inactive) in assay [2]; 104% (inactive) in assay [3]; 104% (inactive) in assay [4] (10 µM unless noted); 79.6% (inactive) in assay [5]; 88.2% (inactive) in assay [6]. For the same compound, the growth in assay [7] (10 µM unless noted) was 97% (inactive); in assay [8] (10 µM unless noted), 81.1% (inactive); in assay [9] (10 µM unless noted), 97.5% (inactive); in [10] (10 µM unless noted), 105% (inactive); in [11], 82.6% (inactive); in assay [12] (10 µM unless noted), 107% (inactive). The growth in [13] (10 µM unless noted) was 101% (inactive); in assay [14] (10 µM unless noted), 65.5% (inactive); in assay [15] (10 µM unless noted) it was 99.3% (inactive); in [16] (10 µM unless noted) it was 98.2% (inactive); in assay [17] (10 µM unless noted) it was 94.7% (inactive); in [18] (10 µM unless noted), 101% (inactive). In addition, the growth in assay [19] (10 µM unless noted) was 99.9% (inactive).
Turning to `CC(O)CCNC(c1ccccc1)C(O)c1ccccc1` (stereo not drawn), the growth is 111% (inactive) in assay [1]; 112% (inactive) in [2]; 104% (inactive) in [3]; 106% (inactive) in assay [4] (10 µM unless noted); 86% (inactive) in assay [5]; 89.8% (inactive) in assay [6]. Also, the growth was 117% (inactive) in assay [7] (10 µM unless noted); 97.9% (inactive) in [8] (10 µM unless noted); 117% (inactive) in [9] (10 µM unless noted); 131% (inactive) in assay [10] (10 µM unless noted); 101% (inactive) in [11]; 123% (inactive) in [12] (10 µM unless noted). The growth was 104% (inactive) in assay [13] (10 µM unless noted); 115% (inactive) in [14] (10 µM unless noted); 111% (inactive) in assay [15] (10 µM unless noted); 102% (inactive) in assay [16] (10 µM unless noted); 115% (inactive) in assay [17] (10 µM unless noted); 108% (inactive) in [18] (10 µM unless noted). In addition, the growth in assay [19] (10 µM unless noted) is 104% (inactive).
Consider `S=c1nn[nH]n1C1CCCCC1`, for which the growth in assay [1] is 102% (inactive); in assay [2] it was 102% (inactive); in assay [3] it was 126% (inactive); in assay [4] (10 µM unless noted) it was 95.7% (inactive); in [5], 93.2% (inactive); in assay [6] it was 117% (inactive). Also, the growth was 106% (inactive) in [7] (10 µM unless noted); 99.7% (inactive) in assay [8] (10 µM unless noted); 123% (inactive) in [9] (10 µM unless noted); 105% (inactive) in assay [10] (10 µM unless noted); 122% (inactive) in [11]; 95.8% (inactive) in [12] (10 µM unless noted). Moreover, the growth in [13] (10 µM unless noted) was 116% (inactive); in assay [14] (10 µM unless noted) it was 148% (inactive); in [15] (10 µM unless noted) it was 105% (inactive); in assay [16] (10 µM unless noted), 97% (inactive); in assay [17] (10 µM unless noted), 106% (inactive); in assay [18] (10 µM unless noted), 97.8% (inactive). For the same compound, the growth in assay [19] (10 µM unless noted) is 100% (inactive).
As to `COc1ccc(CCl)c(C)c1OC`, the growth was 95.8% (inactive) in assay [1]; 95.8% (inactive) in assay [2]; 104% (inactive) in assay [3]; 86.1% (inactive) in assay [5]; 99.8% (inactive) in [6]; 102% (inactive) in assay [7] (10 µM unless noted). Besides, the growth is 106% (inactive) in [8] (10 µM unless noted); 109% (inactive) in assay [9] (10 µM unless noted); 104% (inactive) in assay [10] (10 µM unless noted); 6.6% (active) in assay [11]; 84.9% (inactive) in assay [12] (10 µM unless noted); 98.5% (inactive) in [13] (10 µM unless noted). The growth was 112% (inactive) in [14] (10 µM unless noted); 97.1% (inactive) in assay [15] (10 µM unless noted); 95.3% (inactive) in assay [16] (10 µM unless noted); 99.4% (inactive) in [17] (10 µM unless noted); 96% (inactive) in assay [18] (10 µM unless noted); 110% (inactive) in assay [19] (10 µM unless noted).
On to `CC1=CC(=O)C=CC1=Nc1ccc(N(C)C)cc1`, for which the growth in [1] was 95.6% (inactive) and 70.4% (inactive); in assay [2], 99.2% (inactive) and 88.2% (inactive); in assay [3], 92.4% (inactive) and 72% (inactive); in assay [4] (10 µM unless noted), 103% (inactive) and 70.1% (inactive); in assay [5], 81.2% (inactive) and 7.79% (active); in assay [6], 29.9% (inactive). Besides, the growth in [7] (10 µM unless noted) is 101% (inactive) and 58.7% (inactive); in assay [8] (10 µM unless noted), 95.2% (inactive) and 76% (inactive); in assay [9] (10 µM unless noted), 71.1% (inactive) and -30.2% (active); in [10] (10 µM unless noted), 107% (inactive) and 71.8% (inactive); in [11], 62% (inactive) and 7.74% (active); in [12] (10 µM unless noted), 112% (inactive) and 66.4% (inactive). Moreover, the growth in assay [13] (10 µM unless noted) was 87.1% (inactive); in [14] (10 µM unless noted), 93.2% (inactive) and 50.6% (inactive); in assay [15] (10 µM unless noted), 93.9% (inactive) and 66.9% (inactive); in assay [16] (10 µM unless noted) it was 84.7% (inactive) and 65.6% (inactive); in assay [17] (10 µM unless noted), 94.1% (inactive) and 44.5% (inactive); in assay [18] (10 µM unless noted), 82% (inactive). Moreover, in [19] (10 µM unless noted), the growth was 93.5% (inactive) and 41.1% (inactive).
For `S=c1nc[nH]c2nc[nH]c12`, the growth in [1] was 46.3% (inactive); in assay [2] it was 33% [50 µM] (inactive); in assay [4] (10 µM), 45.3% (inactive); in assay [4] (50 µM), 26.9% (inactive); in [5], 51% [50 µM] (inactive); in assay [7] (10 µM), 84.8% (inactive). The growth in assay [7] (50 µM) is 48.2% (inactive); in assay [8] (10 µM), 17.3% (inactive); in [8] (50 µM), 25.9% (inactive); in assay [9] (10 µM), 35.2% (inactive); in assay [9] (50 µM), 6.94% (active); in assay [10] (10 µM) it was 44.3% (inactive). Besides, the growth in [10] (50 µM) is 25.3% (inactive); in assay [11], 11.9% [50 µM] (inactive); in assay [12] (10 µM), 50.1% (inactive); in [12] (50 µM) it was 17.4% (inactive); in assay [13] (10 µM), 42.9% (inactive); in assay [13] (50 µM), 40.2% (inactive). In addition, the growth in assay [14] (10 µM) was 62.8% (inactive); in [14] (50 µM) it was 59.7% (inactive); in [15] (10 µM), 39.2% (inactive); in assay [15] (50 µM) it was 24.7% (inactive); in assay [16] (10 µM), 11.4% (inactive); in assay [16] (50 µM), 18.1% (inactive). The growth in [17] (10 µM) was 31.2% (inactive); in assay [17] (50 µM) it was 14.4% (inactive); in [18] (10 µM), 44.2% (inactive); in [18] (50 µM), 29.7% (inactive); in assay [19] (10 µM), 14.1% (inactive); in assay [19] (50 µM), 15.6% (inactive).
For `CCN(CC)C(=S)SCCO`, the growth in assay [1] is 99.3% (inactive); in assay [2] it was 97.1% (inactive); in assay [3], 104% (inactive); in [4] (10 µM unless noted), 104% (inactive); in [5], 109% (inactive); in [6] it was 95.5% (inactive). Further, the growth in [7] (10 µM unless noted) was 99.3% (inactive); in assay [8] (10 µM unless noted), 104% (inactive); in assay [9] (10 µM unless noted), 114% (inactive); in [10] (10 µM unless noted), 107% (inactive); in [11] it was 97% (inactive); in [12] (10 µM unless noted), 99.7% (inactive). Besides, the growth was 101% (inactive) in [13] (10 µM unless noted); 106% (inactive) in assay [14] (10 µM unless noted); 102% (inactive) in assay [15] (10 µM unless noted); 106% (inactive) in assay [16] (10 µM unless noted); 102% (inactive) in [17] (10 µM unless noted); 96.3% (inactive) in assay [18] (10 µM unless noted). The growth in assay [19] (10 µM unless noted) is 106% (inactive).

Source of the values: PubChem BioAssay (NCI).
